Assay outcomes from PubChem.
USP17 inh: inhibitors of human USP17 deubiquitinase; AID 1645855, 2021; inhibition, % at 50 µM; Ubiquitin carboxyl-terminal hydrolase 17-like protein 5 (Homo sapiens), A8MUK1; 47,000 tested, 6.5% active; purified USP17, Ub-rhodamine cleavage fluorescence, 3 h
USP8 block: inhibitors of human USP8 deubiquitinase | Ubiquitin carboxyl-terminal hydrolase 8 (Homo sapiens), P40818 | purified USP8, Ub-rhodamine cleavage fluorescence, 30 min | inhibition, % at 20 µM | 47,000 tested, 4.2% active | AID 1645853, 2021
USP30 block: inhibitors of human USP30 deubiquitinase; Ubiquitin carboxyl-terminal hydrolase 30 (Homo sapiens), Q70CQ3; 47,000 tested, 5.3% active; purified USP30, Ub-rhodamine cleavage fluorescence; inhibition, % at 25 µM
USP28 inh: inhibitors of human USP28 deubiquitinase | Ubiquitin carboxyl-terminal hydrolase 28 (Homo sapiens), Q96RU2 | purified USP28, Ub-rhodamine cleavage fluorescence, 30 min | inhibition, % at 25 µM | 47,000 tested, 3% active
Target sequence (Q96RU2 whole entry, looked up): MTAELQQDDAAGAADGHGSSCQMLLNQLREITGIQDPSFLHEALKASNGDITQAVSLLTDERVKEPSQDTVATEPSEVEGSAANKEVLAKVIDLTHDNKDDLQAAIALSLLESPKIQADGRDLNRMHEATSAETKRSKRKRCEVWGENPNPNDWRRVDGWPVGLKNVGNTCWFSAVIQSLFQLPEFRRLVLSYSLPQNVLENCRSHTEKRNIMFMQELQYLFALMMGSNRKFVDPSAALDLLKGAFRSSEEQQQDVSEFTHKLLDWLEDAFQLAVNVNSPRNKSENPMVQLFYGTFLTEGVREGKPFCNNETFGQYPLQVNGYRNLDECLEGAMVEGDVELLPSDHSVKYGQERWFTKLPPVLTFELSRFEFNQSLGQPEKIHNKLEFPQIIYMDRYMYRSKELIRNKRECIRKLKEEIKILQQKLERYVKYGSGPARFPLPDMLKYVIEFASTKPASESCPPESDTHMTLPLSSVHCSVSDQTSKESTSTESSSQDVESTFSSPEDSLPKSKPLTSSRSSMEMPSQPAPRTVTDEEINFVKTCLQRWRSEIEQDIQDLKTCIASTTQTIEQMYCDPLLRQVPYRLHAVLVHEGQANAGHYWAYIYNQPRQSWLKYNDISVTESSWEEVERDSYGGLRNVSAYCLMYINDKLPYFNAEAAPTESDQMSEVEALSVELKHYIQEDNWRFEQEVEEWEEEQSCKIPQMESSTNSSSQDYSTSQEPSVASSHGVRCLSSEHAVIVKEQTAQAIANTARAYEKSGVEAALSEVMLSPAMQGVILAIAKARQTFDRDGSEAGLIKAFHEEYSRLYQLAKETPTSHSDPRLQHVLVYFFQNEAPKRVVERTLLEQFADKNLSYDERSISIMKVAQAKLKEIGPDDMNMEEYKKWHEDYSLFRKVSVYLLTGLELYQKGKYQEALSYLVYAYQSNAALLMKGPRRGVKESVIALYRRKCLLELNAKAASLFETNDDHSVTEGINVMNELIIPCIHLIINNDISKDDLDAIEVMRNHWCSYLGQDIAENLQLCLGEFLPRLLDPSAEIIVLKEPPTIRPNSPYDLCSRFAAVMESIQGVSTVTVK
Hits are given with their value; – = inactive; · = not tested or not shown. This is a sample that favours compounds with a hit; in the whole collection about 14% have one here. No stated cut-off is given here; in the data, active means inhibition above about 30%; inactive means the rest.

SMILES | USP17 inh | USP8 block | USP30 block | USP28 inh
O=c1[nH]c(C2CCN(S(=O)(=O)c3ccc(S(=O)(=O)NC4CCCCC4)cc3)CC2)nc2c1nnn2Cc1c(F)cccc1Cl | – | – | 59 | 55
COc1ccc(CCNCc2cc3c(C(C)(C)C)nn(-c4ccccc4)c3[nH]c2=O)cc1OC | – | 45.8 | – | –
O=C(c1cccc(Cl)c1)N1CCN(Cc2noc3ccccc23)CC1 | – | – | – | –
O=C(NCc1ccc(CN2CCCC2)cc1)c1cc2ccccc2[nH]c1=O | 65.3 | – | – | –
Cc1c(C)n(-c2ccc(Br)cn2)c2ncn(Cc3ccco3)c(=N)c12 | – | – | – | –
CC(C)n1ncc2c(C(=O)NCCc3ccc(Cl)cc3)cc(C3CC3)nc21 | – | – | – | 38
O=C(CC1C=CCC1)N1CCC(c2ccc(Nc3ccc(F)cn3)cn2)CC1 (stereo not given) | 32 | – | – | –
Fc1ccc(CN2CCC(c3cc(-c4cccc5ccccc45)n[nH]3)CC2)cc1 | – | – | – | –
O=C(NC1CCCC1)C1CC(=O)N(c2cccc(-c3noc(-c4cccs4)n3)c2)C1 (stereo not given) | 60.9 | – | – | –
Clc1ccc(-c2cnc(N3CCOCC3)nc2)cc1 | – | – | 44 | –
COc1ccc(CNC(=O)c2cc(C3CC3)nc3c2cnn3C(C)C)cc1 | – | – | – | –
CC(=O)N1CCc2cc(S(=O)(=O)NCCC(=O)Nc3cccc(C)c3C)ccc21 | 33.7 | – | 63.7 | –
COc1ccc(NCc2cc(=O)n3[nH]c(NCc4ccc(C(C)C)cc4)nc3n2)cc1 | 56 | – | – | –
CCN1CCN(c2ccc(NC(=O)COc3cccc(C)c3)cc2)CC1 | – | – | 32 | –
O=C(NCc1cccnc1)C1CCCN(c2nnc3ccc(Cl)cn23)C1 (stereo not given) | – | – | – | –
CN(Cc1ccccc1)C(=O)Cn1c(=O)[nH]c2c(-c3ccccc3F)c[nH]c2c1=O | – | – | – | –
N#Cc1c(-c2ccco2)ccn2nc(-c3ccc(Cl)cc3Cl)nc12 | 46 | 43 | – | –
Cc1nc(C(=O)NCc2cccc(Cl)c2)c(C)n1C1CCN(S(C)(=O)=O)CC1 | – | – | – | –
CC(C)c1ccc(C(C)NC(=O)c2cccc(N(C)C)c2)cc1 (stereo not given) | 38.8 | – | – | –
COc1cccc(CNC(=O)CCc2nc3c(C)nn(-c4ccccc4)c3n(C)c2=O)c1 | – | – | – | –
COc1ccc(C(=O)Nc2n[nH]c(C)c2-c2cccc(C)c2)c(OC)c1 | – | – | 72 | 34
CCCn1nnc2cc(S(=O)(=O)N3CCCCC3C(=O)O)ccc21 (stereo not given) | – | – | – | –
Nc1ncc(-c2cccc(C3CN(C(=O)CN4CCCCCC4=O)CCO3)n2)cn1 (stereo not given) | – | – | – | –
COc1ccc(NC(=O)c2oc(=O)c3ccccc3c2-c2ccccc2)cc1Cl | – | – | – | –
Cc1sc(-c2cccnc2)nc1OC(=O)c1ccc(Cl)c(Cl)c1 | 37.9 | – | 61.9 | –
SMILES | USP17 inh | USP8 block | USP30 block | USP28 inh
CCN(CC)c1ncc2c(n1)CCC(C(=O)NC(C)c1ccccn1)C2 (stereo not given) | – | – | – | –
O=c1[nH]c2ccc(NCc3ccccc3OCc3ccc(Cl)cc3)cc2[nH]1 | – | – | 31 | 37
Cc1cnc(C(=O)N2CCCC(Cc3cncc(-c4cnc(C)n4C)n3)C2)cn1 (stereo not given) | – | – | – | –
O=C(CN1CCCc2ccccc21)Nc1ccc2c(c1)OCO2 | – | – | – | –
COc1cc(OC)cc(C(=O)Nc2ccc(O)c(-c3nc4cnccc4o3)c2)c1 | 35 | – | – | –
Cc1ccc2c(C)c(C(=O)N(Cc3ccc(Cl)cc3)Cc3ccco3)oc2c1C | 35 | 49 | – | –
Cc1ccc(CNC(=O)C2(C)Cn3nc(-c4ccco4)cc3C(=O)N2c2ccc3c(c2)OCCO3)cc1 (stereo not given) | – | – | – | –
O=c1[nH]c2nc(N3CCN(c4ccccn4)CC3)ncc2c(=O)n1C1CCCC1 | – | – | – | –
CCOC(=O)c1ccccc1NC(=O)C(=O)CC(=O)c1ccc(OC)cc1 | 31 | 78 | – | –
CCn1c(COc2ccc(OC)cc2)nnc1SCc1ccccc1Cl | – | – | 32.1 | –
O=C(CN1CCSc2ccccc21)Nc1ccccc1Cc1ccccc1 | – | – | – | –
COc1ccc([C@@H]2CN(Cc3cccnc3)C[C@H]2c2cc(=O)[nH]c(C)n2)cc1 | – | – | – | –
O=S(=O)(Nc1cccc(-c2nnc3n2CCCCC3)c1)c1ccc2c(c1)OCCO2 | – | – | – | –
CC(C)NC(=O)C1CCN(c2ccc(SCC(=O)Nc3ccccc3Cl)nn2)CC1 | – | – | 34.3 | –
Cc1ccc(-c2nc(NC(=O)c3ccccn3)sc2C)cc1 | – | – | – | –
CCn1nc(C)c(CNC(=O)c2[nH]c3ccc(C)cc3c2NC(=O)c2cccc(C)c2)c1C | 77 | – | 88 | –
Cc1ccc(S(=O)(=O)NC2CC(=O)N(c3cccc(F)c3)C2)cc1 (stereo not given) | – | – | – | –
COc1cc(N2CC[C@@H]3[C@@H]2CCN3C(=O)c2cc(C)oc2C)ncn1 | – | – | – | –
Cc1ccccc1C(=O)Nc1cccc(-n2cnnn2)c1C | – | – | – | –
COc1cccc(OC)c1C(=O)OCC(=O)Nc1ccc(Oc2ccccc2)cc1 | – | – | – | 34
O=C(Cc1ccc(-n2c(=O)c3ccccc3n(CC(=O)Nc3ccc(Cl)cc3Cl)c2=O)cc1)NCc1ccco1 | – | 56 | – | –
C=C1C(=O)OC(CCCCC)C1C(=O)O (stereo not given) | – | – | – | 35.9
Cc1cnc(NC(=O)CNC(=O)c2ccccc2F)s1 | – | – | – | –
Cc1cccc(-c2nnc(SCc3cn4cc(Cl)ccc4n3)n2Cc2ccco2)c1 | – | – | – | –
COc1cccc(CC(=O)Nc2cnc(-c3ccc(Cl)cc3)nc2)c1 | 37 | 79 | – | –
SMILES | USP17 inh | USP8 block | USP30 block | USP28 inh
CCOc1ccc(CC(=O)NCC(=O)N2CCC3(CC2)NCCc2[nH]cnc23)cc1 | – | 30 | – | –
Cc1ccc2[nH]c(=O)c(-c3nc4ccccn4c3NCc3ccccc3)cc2c1 | – | – | – | –
CC(C)(C)C1CCC(C(=O)OCC(=O)Nc2cc(S(=O)(=O)N3CCOCC3)ccc2N2CCOCC2)CC1 (stereo not given) | – | – | – | –
Cc1nc(-c2ccccc2)sc1C(=O)Nc1ccc2cc[nH]c2c1 | – | – | – | –
Cc1nn(C)c(C)c1CNC(=O)C1CCN(c2nnc3ccc(C(F)(F)F)cn23)CC1 | – | – | – | 38
COc1ccc(NC(=O)CS(=O)(=O)c2[nH]c(-c3ccc(F)cc3)nc2-c2ccccc2)cc1Cl | – | – | – | –
O=C(Cn1cnc2scc(-c3ccc4c(c3)CCCC4)c2c1=O)Nc1ccccc1Cl | – | – | – | –
CCn1c(COc2cccc(C(F)(F)F)c2)nnc1SCc1ccc(Cl)cc1 | 36 | – | 58 | 59
COc1ccc(C(C(=O)NC2CCCCC2)N(C(=O)Cn2nnc3ccccc32)c2ccc(S(=O)(=O)N3CCC(C)CC3)cc2)cc1O (stereo not given) | – | – | 33 | –
O=C(NCc1ccc2c(c1)OCO2)c1cn2cc(Cl)ccc2n1 | 47 | – | – | –
